Many of the other results were omitted from the sample, so hits are more common in it than they were.
LmPK inh = blocks Leishmania mexicana pyruvate kinase activity; Potency, µM (highest dose often 57.5 µM), for the others: at the highest dose activity change, negative = inhibition, hits mostly inhibitors; 0.37% of 290,000 active; purified LmPK, Kinase-Glo ATP luminescence, 1 h; note: potency is the fitted concentration of half-maximal effect; % is set by controls: 0 for no effect and ±100 for the full control effect
Target sequence (Q27686 whole entry, looked up): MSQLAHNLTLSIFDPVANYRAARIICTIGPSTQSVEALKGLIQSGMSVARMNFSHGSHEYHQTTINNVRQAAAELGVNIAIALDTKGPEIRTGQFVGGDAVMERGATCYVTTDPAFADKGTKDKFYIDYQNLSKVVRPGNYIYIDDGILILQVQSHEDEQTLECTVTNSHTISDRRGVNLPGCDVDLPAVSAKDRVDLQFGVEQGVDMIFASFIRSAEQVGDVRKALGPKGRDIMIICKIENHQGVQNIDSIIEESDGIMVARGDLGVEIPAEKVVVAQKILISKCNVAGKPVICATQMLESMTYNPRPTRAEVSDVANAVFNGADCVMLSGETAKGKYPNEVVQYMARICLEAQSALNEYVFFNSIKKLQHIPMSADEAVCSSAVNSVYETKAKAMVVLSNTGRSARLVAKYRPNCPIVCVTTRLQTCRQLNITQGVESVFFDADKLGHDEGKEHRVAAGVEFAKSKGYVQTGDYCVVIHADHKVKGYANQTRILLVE
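Pyruvate kinase activity monitored as ATP production (luciferase luminescence). Conditions: 0.1 nM enzyme, 0.5 mM PEP, 0.1 mM ADP, 1 h, RT; normalized against uninhibited and no-enzyme wells.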
FBPA Giardia inh = Giardia lamblia aldolase inhibition | Potency, µM (series often up to 59.6 µM), without a hit: at the highest dose activity, negative = inhibition, most hits filed as inhibitors | A8B2U2 | purified Giardia FBPA | 0.71% of 290,000 active; note: potency is the fitted concentration of half-maximal effect; % is set by controls: 0 for no effect and ±100 for the full control effect; nearly all actives have a fitted effect of over 55% in size
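40 nM FBPA preincubated 10 min at RT with compound (up to 57.5 uM final), then substrate plus GAPDH/TPI/NAD/arsenate coupling and diaphorase/resazurin added. Fluorescence read after 20 min at RT, 525/598 nm.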
Cycloheximide cs = counter-screen for Shiga toxin inhibitors: cycloheximide protein synthesis inhibition | cell reporter, cycloheximide protein synthesis inhibition counterscreen | max response, % | 12% of 300,000 active; in the data active = max response mostly above about 13%, no sharp cut-off; inactive = mostly below about 14%; note: read at 38.3 µM for the half of the compounds with a filed dose; 0% is about no effect
TbPYK inhibitor = T. brucei pyruvate kinase inhibition; Potency, µM (series often up to 76.8 µM), for the others: top-dose activity, negative = inhibition, usual class: inhibitors; TbPYK enzyme, Kinase-Glo Plus ATP luminescence, 45 min; AID 624173; Q57TT1; 0.12% of 410,000 active; note: potency is the fitted concentration of half-maximal effect; % is set by controls: 0 for no effect and ±100 for the full control effect; nearly all actives have a fitted effect of over 50% in size
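Enzyme and substrate buffer are dispensed first and compound is pin-transferred. ADP at 130 uM final then starts the reaction, which runs 45 min at room temperature. Detection reagent is added for 10 min before luminescence is imaged.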
Shiga inhibitor = Shiga toxin inhibition | Vero cells, Shiga toxin protein synthesis inhibition reporter | inhibition, % at 38.7 µM | 9.2% of 290,000 active; in the data active = inhibition mostly above about 28%, no sharp cut-off; inactive = mostly below about 43%; note: 0% is about no effect
RE007 growth inh = less growth of the S. pombe RE007 Vpr strain; S. pombe RE007 Vpr strain, BacTiter-Glo ATP luminescence, 24 h; 0.21% of 360,000 active; Potency, µM (titrated, usually from 92.2 µM), inactives show at the highest dose activity change, negative = less growth, usual class: inhibitors; active = well fitted falling curve with a large enough effect; inconclusive = small, poorly fitted or top-dose-only effect; inactive = no such curve, though single readings can be large or run the other way; note: potency is the fitted concentration of half-maximal effect; % is set by controls: 0 for no effect and ±100 for the full control effect; nearly all actives have a fitted effect of over 50% in size
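Fission yeast strain RE007, carrying one chromosomally integrated HIV-1 vpr copy, was seeded at OD 0.01 in PMG+AL medium with 23 nL pinned compound. After 24 h at 30 °C and 99% humidity, viability was read by BacTiter-Glo luminescence.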
* marks the source's active call; other numbers are inactive results; ? = inconclusive; . = no result given; [ ] = remark or other dose. Unless noted, calls come from the whole dose curve; as a rule, active = well fitted curve in the direction sought with a large enough effect; inconclusive = small, poorly fitted or top-dose-only effect, or another doubt; inactive = no such curve, though single readings can be large; an effect the other way counts as inactive or inconclusive.

SMILES	LmPK inh	FBPA Giardia inh	Cycloheximide cs	TbPYK inhibitor	Shiga inhibitor	RE007 growth inh
CCOC(=O)CN1N=C(/C=C/c2ccc(OCC)cc2)CCC1=O	7%	-3%	30*	-6%	34	9%
Cc1ccc(SCC(=O)c2ccc[nH]2)cc1	-13%	-11%	35*	1%	79*	-14%
CCC(=O)n1nc(-c2cccnc2)nc1NCc1cccs1	1%	0%	5	-5%	-5	5%
Cc1cc(F)ccc1NC(=O)C1CCCN(C(=O)c2cnn(-c3ccccc3)c2-n2cccc2)C1 (configuration not stated)	.	.	.	-3%	.	.
CC(C)N=c1scc(-c2cccs2)n1/N=C/c1ccc(O)c(O)c1O	-11%	?	16*	-23%	60*	?
O=C(NCC(=O)N1CCN(Cc2ccccc2)CC1)c1ccc(Br)o1	4%	7%	14*	-4%	16	2%
COc1ccc2nc3oc(C(=O)N4CCN(c5cc(C)ccc5C)CC4)cc3cc2c1	.	.	.	8%	.	.
O=C(OCc1ccc(COC(=O)c2ccccn2)cc1)c1ccccn1	-12%	5%	30*	-5%	66*	0%
Cc1cc(C)cc(OCCCOc2cccc3cccnc23)c1	3%	-4%	5	0%	-16	-22%
NC(=S)NCCCC(N)C(=O)O (configuration not stated)	.	-2%	.	.	.	.
N#C/C(=C\c1ccccc1OCC(=O)O)c1nc2ccccc2[nH]1	1%	-4%	8.3*	-1%	14	5%
Cc1ccc(OCC(=O)Nc2ccccc2C(N)=O)cc1	1%	-7%	35*	0%	.	-7%
Cc1cc2cc3c(cc2nc1SCc1ccccn1)OCCO3	5%	2%	-1	2%	-6	-11%
N/C(=N\OC(=O)CSc1ccccc1)c1ccc([N+](=O)[O-])cc1	1%	0%	46*	-14%	67*	0%
CC(=O)c1ccc(N2CCN(C(=O)c3ccc(NC(=O)C4CCCO4)cc3)CC2)cc1 (configuration not stated)	-3%	1%	14*	0%	24	5%
Cc1cccc(C(=O)N2c3ccccc3C(=O)OC2c2ccc3c(c2)OCO3)c1 (configuration not stated)	0%	-8%	21*	-16%	27	-27%
CC1CCN(C(=O)CCc2nnc(-c3ccccc3)o2)CC1	-6%	8%	43*	1%	97*	-19%
Cn1cnnc1SCC(=O)Nc1nc(-c2ccccc2)cs1	-3%	-4%	13*	0%	5	-17%
COc1ccc(OCC(=O)Nc2nc3cc4c(cc3s2)OCCO4)cc1	.	.	.	-5%	.	0%
COc1cccc(/C=N/Nc2ccccc2C(=O)O)c1O	1%	5%	47*	-16%	64*	8%
CCn1c(C(=O)NCc2ccc(OC)cc2)cc2sc(Cl)cc21	.	.	.	-4%	.	.
CC(Oc1ccccc1)C(=O)Nc1ccc(C(=O)OCc2cc(=O)n3ccsc3n2)cc1 (configuration not stated)	.	.	.	-2%	.	.
COc1ccc(-c2cn3c(n2)sc2cc(C(=O)NCCC4=CCCCC4)ccc23)cc1	.	.	.	-8%	.	.
CCOc1ccc(OCc2cccc(C(=O)N/N=C/c3cccnc3)c2)cc1	3%	1%	88*	0%	166*	6%
COCCN=C1NN=C(c2cc(C)n(CC3CCCO3)c2C)CS1 (configuration not stated)	-4%	-12%	-3	-7%	29	-17%
SMILES	LmPK inh	FBPA Giardia inh	Cycloheximide cs	TbPYK inhibitor	Shiga inhibitor	RE007 growth inh
CCOc1ccc(C2c3[nH]c4ccccc4c3CCN2C(=O)CSc2ccccc2)cc1 (configuration not stated)	.	.	.	6%	.	.
C=CS(=O)(=O)O	.	.	.	-7%	.	.
CCOC(=O)OCC1OC(CCc2ccccc2)CCC1Oc1ccc(OC)cc1 (configuration not stated)	.	1%[12.9 µM]	.	.	.	.
CN1CCCN(C(=O)c2ccc(Br)s2)CC1	-3%	.	-3	-7%	-9	-11%
COc1ccc(CC(C(=O)Nc2cccc(F)c2)c2nn[nH]n2)c(OC)c1 (configuration not stated)	4%	-25%	17*	1%	38	2%
CC(C)(C)OC(=O)N1CCC(c2c(C(=O)NCCc3ccccc3)cnn2-c2ccc(F)cc2)CC1	.	.	.	5%	.	.
Cc1nn(-c2nc3ccccc3s2)c(C)c1Oc1ccccc1O	0%	-6%	32*	3%	72*	10%
O=C(COC(=O)Cc1ccccc1F)Nc1ccc(SC(F)F)cc1	1%	-10%	-1	-8%	12	-14%
CC(C)=CCC/C(C)=C/CC/C(C)=C/CSCC(=O)O	.	6%	.	.	.	.
O=C(CSc1ccccn1)Nc1ccc(Cl)c([N+](=O)[O-])c1	-3%	1%	12	-2%	30	9%
Nc1ccccc1C(=O)Nc1cccc2ccccc12	0%	-13%	35*	4%	36*	-20%
CCN(CCCCN1C(=O)c2ccccc2C1=O)c1ccc2c(c1)C(=O)N(C)C2=O	9%	-14%	-1	4%	-17	4%
NC(=NC1CCCCC1)c1ccc(Cl)cc1	7%	0%	-6	0%	-4	-8%
COc1cccc(/C=N/n2c(C)nc3ccccc32)c1OC	5%	0%	21	5%	38*	4%
O=C(/C=C/c1cccs1)N1CCCC1	-9%	15%	16*	-1%	46*	22%
Cc1cc(Br)ccc1NC(=O)CCSc1ccccc1	-5%	1%	16*	6%	48*	4%
COc1ccc(NC(=O)Nc2ccccc2C(N)=O)cc1	14µM*	0%	26*	-29%	72	?
Cc1ccc(S(=O)(=O)Oc2ccc(/C=C3/C(=N)N4C(=NC3=O)SN=C4S(C)(=O)=O)cc2)cc1	-1%	.	1	-1%	9	0%
COCCNC(=O)C(=O)N/N=C(\C)CC(=O)Nc1ccc(Cl)cc1Cl	-5%	-3%	-2	6%	-3	6%
c1cncc(C(c2nnnn2C2CCCCC2)N2CCCCC2)c1 (configuration not stated)	2%	0%	-1	0%	-5	-13%
Cc1ccccc1/C=C1\C(=O)Nc2ccc(F)cc21	1%	-8%	-2	-1%	-9	-9%
Cc1ccc(-c2nc3cccnc3s2)cc1NC(=O)C(C)C	.	.	.	-6%	.	.
COc1ccccc1NC(=O)Cn1nc(-c2ccc(Cl)cc2)c2ccccc2c1=O	0%	5%	16*	0%	-4	-6%
COc1cn(-c2ccccc2)nc1C(=O)Nc1ccc(C)cc1	-8%	-5%	36*	-16%	56*	-27%
CSc1ncccc1C(=O)OCc1ccccc1Cl	-7%	7%	41*	5%	60	-13%
Nc1ccc2nc(-c3cccc(-c4nc5ccc(N)cc5[nH]4)n3)[nH]c2c1	-4%	?	1	4%	-5	-1%
COCCCNC(=O)NC(CCC(C)C)c1c(-n2cccc2)sc2c1CCN(C)C2 (configuration not stated)	.	.	.	-2%	.	.

Assay outcomes deposited in PubChem by National Center for Advancing Translational Sciences (NCATS).
